Laboratory results taken from PubChem BioAssay (Tox21).
Inconclusive results are not listed. Active and inactive are the calls of the source. Unless noted, calls follow the shape of the dose curve; as a rule, active = well fitted curve in the direction sought with a large enough effect in the repeat runs; inconclusive = weak or mixed curves; inactive = no such curve, though single readings can be large; an effect the other way counts as inactive or inconclusive.

Key:
[1] = target: Progesterone receptor (Homo sapiens) (UniProt P06401); experiment: qHTS assay to identify small molecule antagonists of the progesterone receptor (PR) signaling pathway (AID 1346795; active = well fitted inhibition curve with a large enough effect in the signal ratio in the repeat runs, not every such curve was filed as active; the % refers to the signal ratio; also: potency is read from the fitted curve at half-maximal effect; as to activity change, negative = inhibition: % is scaled to controls: 0 for no effect and ±100 for the full control effect)
Sequence of Progesterone receptor (Homo sapiens) (P06401 whole entry, looked up): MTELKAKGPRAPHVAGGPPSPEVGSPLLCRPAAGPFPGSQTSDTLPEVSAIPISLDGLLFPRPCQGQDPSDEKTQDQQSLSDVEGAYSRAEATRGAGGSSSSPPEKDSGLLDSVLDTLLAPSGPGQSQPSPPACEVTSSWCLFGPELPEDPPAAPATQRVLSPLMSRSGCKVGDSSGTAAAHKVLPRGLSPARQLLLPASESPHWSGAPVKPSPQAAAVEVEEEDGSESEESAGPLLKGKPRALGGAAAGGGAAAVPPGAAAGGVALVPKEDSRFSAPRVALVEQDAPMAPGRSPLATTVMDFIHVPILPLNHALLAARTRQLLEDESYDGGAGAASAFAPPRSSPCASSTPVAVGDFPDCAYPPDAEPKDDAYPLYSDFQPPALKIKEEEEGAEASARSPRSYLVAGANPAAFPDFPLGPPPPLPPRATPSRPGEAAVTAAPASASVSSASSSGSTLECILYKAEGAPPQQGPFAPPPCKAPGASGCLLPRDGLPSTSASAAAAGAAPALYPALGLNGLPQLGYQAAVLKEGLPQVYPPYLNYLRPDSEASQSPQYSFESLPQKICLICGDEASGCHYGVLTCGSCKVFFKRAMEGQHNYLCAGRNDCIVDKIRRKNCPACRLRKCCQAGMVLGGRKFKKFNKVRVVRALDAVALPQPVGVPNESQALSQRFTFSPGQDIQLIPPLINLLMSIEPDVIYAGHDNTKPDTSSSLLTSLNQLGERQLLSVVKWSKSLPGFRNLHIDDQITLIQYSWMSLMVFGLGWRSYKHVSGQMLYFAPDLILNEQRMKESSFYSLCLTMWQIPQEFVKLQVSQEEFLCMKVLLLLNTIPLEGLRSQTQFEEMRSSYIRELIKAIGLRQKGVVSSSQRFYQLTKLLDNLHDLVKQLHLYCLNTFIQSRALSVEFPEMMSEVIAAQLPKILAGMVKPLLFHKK
In short: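 Fluorescence intensity measured 2 hr after adding beta-lactamase FRET substrate to PR-UAS-bla HEK293T cells that had been co-treated 16 hr with compound and 1 nM R5020 (final concentration) in 2% charcoal-stripped FBS.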

[2] = target: Thyrotropin-releasing hormone receptor (Homo sapiens) (UniProt P34981); experiment: qHTS assay to identify small molecule antagonists of the thyrotropin-releasing hormone receptor (TRHR) signaling pathway (AID 1346877; active = well fitted inhibition curve with a large enough effect in the repeat runs, not every such curve was filed as active; also: series mostly up to about 51 µM; % is scaled to controls: 0 for no effect and ±100 for the full control effect)
Sequence of Thyrotropin-releasing hormone receptor (Homo sapiens) (P34981 whole entry, looked up): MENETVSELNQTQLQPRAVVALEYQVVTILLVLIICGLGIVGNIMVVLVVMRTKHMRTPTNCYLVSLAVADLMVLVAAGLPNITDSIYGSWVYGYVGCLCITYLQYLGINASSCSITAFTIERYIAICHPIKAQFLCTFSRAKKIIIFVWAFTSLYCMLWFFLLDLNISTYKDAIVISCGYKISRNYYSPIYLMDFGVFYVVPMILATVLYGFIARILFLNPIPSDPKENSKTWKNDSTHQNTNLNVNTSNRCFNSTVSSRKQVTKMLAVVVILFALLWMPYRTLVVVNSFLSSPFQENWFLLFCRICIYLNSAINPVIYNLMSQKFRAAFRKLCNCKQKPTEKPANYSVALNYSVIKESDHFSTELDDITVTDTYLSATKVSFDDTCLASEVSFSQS
In short: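 Overnight-plated (18 h, 37 °C) HEK293 cells expressing TRHR were dye-loaded 2 h, treated with compound, then stimulated with TRH at 1 nM final. Fluorescence intensity was captured every second for 3 min.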

[3] = target: Thyrotropin-releasing hormone receptor (Homo sapiens) (UniProt P34981); experiment: qHTS assay to identify small molecule agonists of the thyrotropin-releasing hormone receptor (TRHR) signaling pathway (AID 1346891; calls by dose curve;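 also: HEK293 cells expressing TRHR with calcium dye readout; series mostly up to about 58 µM; % is scaled to controls: 0 for no effect and ±100 for the full control effect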)
In short: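 Compounds were tested as agonists at 15 concentrations, in triplicate, on TRHR-Hek293 cells; calcium-sensitive dye fluorescence was recorded for 3 min following addition.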

[4] = Human pregnane X receptor (PXR) small molecule agonists, qHTS cell viability counter screen (AID 1346977); also: nearly all actives have a fitted effect of over 50% in size; also: potency is read from the fitted curve at half-maximal effect
In short: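 Viability counter screen: CellTiter-Fluor signal in PXR-Luc HepG2 cells, 24hr compound exposure, 37C, 5% CO2.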

[5] = target: Nuclear receptor subfamily 1 group I member 2 (Homo sapiens) (UniProt O75469); experiment: Human pregnane X receptor (PXR) small molecule agonists, qHTS assay (AID 1346982); also: nearly all actives have a fitted effect of over 35% in size; also: potency is read from the fitted curve at half-maximal effect
Sequence of Nuclear receptor subfamily 1 group I member 2 (Homo sapiens) (O75469 whole entry, looked up): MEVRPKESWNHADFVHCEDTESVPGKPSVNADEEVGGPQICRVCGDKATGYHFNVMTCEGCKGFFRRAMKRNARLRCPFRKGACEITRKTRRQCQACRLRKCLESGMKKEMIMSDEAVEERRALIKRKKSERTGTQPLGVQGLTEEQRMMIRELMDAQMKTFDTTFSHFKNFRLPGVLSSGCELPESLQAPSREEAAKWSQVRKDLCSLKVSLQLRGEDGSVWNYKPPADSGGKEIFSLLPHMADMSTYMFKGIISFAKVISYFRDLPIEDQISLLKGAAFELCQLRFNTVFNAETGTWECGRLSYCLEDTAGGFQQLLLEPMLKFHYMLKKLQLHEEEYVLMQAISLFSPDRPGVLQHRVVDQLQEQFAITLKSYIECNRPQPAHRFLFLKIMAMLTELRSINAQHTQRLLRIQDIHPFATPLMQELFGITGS
In short: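 Stable HepG2 line reporting PXR-mediated CYP3A4 expression via luciferase. Treatment: 24 hr with compounds in DMSO at 37 C. Detection: ONE-Glo luminescence.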

[6] = target: Cytochrome P450 2D6 (Homo sapiens) (UniProt P10635); experiment: Cytochrome P450 Family 2 Subfamily D Member 6 (CYP2D6) small molecule antagonists: luciferase reporter qHTS assay (AID 1671196); also: nearly all actives have a fitted effect of over 50% in size; also: potency is read from the fitted curve at half-maximal effect
Sequence of Cytochrome P450 2D6 (Homo sapiens) (P10635 whole entry, looked up): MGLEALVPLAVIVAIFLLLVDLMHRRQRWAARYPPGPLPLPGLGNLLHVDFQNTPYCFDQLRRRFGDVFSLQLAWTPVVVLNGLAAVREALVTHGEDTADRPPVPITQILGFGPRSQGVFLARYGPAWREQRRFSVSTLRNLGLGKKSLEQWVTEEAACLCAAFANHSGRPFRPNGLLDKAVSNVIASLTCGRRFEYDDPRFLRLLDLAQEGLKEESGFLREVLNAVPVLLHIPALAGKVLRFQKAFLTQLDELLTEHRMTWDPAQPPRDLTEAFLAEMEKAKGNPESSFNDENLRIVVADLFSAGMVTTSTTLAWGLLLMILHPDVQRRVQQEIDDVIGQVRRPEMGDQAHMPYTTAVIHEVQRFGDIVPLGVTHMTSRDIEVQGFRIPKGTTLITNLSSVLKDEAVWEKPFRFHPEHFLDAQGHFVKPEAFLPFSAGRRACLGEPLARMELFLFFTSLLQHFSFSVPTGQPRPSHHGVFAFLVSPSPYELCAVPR
In short: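 Chemicals tested for interference with CYP2D6 activity; proluciferin substrate, NADPH regeneration, 1 h at room temperature, luminescent detection.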

[7] = target: Cytochrome P450 2C19 (Homo sapiens) (UniProt P33261); experiment: Cytochrome P450 Family 2 Subfamily C Member 19 (CYP2C19) small molecule antagonists: luciferase reporter qHTS assay (AID 1671197); also: nearly all actives have a fitted effect of over 65% in size; also: potency is read from the fitted curve at half-maximal effect
Sequence of Cytochrome P450 2C19 (Homo sapiens) (P33261 whole entry, looked up): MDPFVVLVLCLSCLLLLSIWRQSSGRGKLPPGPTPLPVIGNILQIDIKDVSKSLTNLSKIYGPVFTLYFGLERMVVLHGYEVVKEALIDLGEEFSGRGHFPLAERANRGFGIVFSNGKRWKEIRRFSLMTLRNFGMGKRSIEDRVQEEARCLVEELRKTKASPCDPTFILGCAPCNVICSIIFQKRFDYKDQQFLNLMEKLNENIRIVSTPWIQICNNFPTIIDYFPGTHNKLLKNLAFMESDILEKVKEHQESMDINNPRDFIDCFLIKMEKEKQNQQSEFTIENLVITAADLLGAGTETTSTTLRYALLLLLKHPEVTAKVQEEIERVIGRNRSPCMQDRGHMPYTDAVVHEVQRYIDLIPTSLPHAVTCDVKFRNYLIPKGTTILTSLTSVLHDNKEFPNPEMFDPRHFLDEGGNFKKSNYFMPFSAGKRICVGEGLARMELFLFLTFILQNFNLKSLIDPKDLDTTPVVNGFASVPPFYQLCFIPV
In short: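 Enzyme-substrate mix with proluciferin substrate (P450-Glo CYP2C19 system) preincubated with compounds 10 min at room temperature; NADPH regeneration solution added, 37C for 1 h; detection reagent stops reaction, luminescence read after 20 min. Ketoconazole positive control.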

[8] = target: Cytochrome P450 2C9 (Homo sapiens) (UniProt P11712); experiment: Cytochrome P450 Family 2 Subfamily C Member 9 (CYP2C9) small molecule antagonists: luciferase reporter qHTS assay (AID 1671198); also: nearly all actives have a fitted effect of over 50% in size; also: potency is read from the fitted curve at half-maximal effect
Sequence of Cytochrome P450 2C9 (Homo sapiens) (P11712 whole entry, looked up): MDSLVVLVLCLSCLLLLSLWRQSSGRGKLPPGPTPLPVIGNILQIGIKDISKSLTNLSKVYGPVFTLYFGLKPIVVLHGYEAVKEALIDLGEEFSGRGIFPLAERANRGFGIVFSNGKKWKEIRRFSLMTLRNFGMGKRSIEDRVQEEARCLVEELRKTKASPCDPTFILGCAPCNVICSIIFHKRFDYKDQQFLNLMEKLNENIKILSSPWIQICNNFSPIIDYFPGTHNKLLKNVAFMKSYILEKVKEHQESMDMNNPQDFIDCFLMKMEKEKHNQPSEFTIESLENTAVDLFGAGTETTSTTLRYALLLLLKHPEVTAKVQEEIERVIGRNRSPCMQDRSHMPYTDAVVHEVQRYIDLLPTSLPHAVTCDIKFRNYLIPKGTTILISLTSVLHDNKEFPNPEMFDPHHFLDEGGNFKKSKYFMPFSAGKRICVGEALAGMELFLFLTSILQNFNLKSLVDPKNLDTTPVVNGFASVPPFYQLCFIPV
In short: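 Enzyme-substrate mix preincubated with compound 10 min at room temperature; reaction started with NADPH regeneration solution, 1 h 37C. Luminescent luciferin product read after 20 min detection reagent.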

[9] = qHTS assay to identify small molecule antagonists of the TGF-beta/Smad signaling pathway - cell viability counter screen (AID 1346824); also: % is scaled to controls: 0 for no effect and ±100 for the full control effect; nearly all actives have a fitted effect of over 50% in size
In short: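 Cytotoxicity counter-screen run in the same wells as the beta-lactamase Smad reporter read: CellTiter-Glo luminescence after 30 min at room temperature. HEK 293T SBE-bla cells had 5 hr compound exposure at 37 C with TGF-beta1 (0.25 ng/mL stock).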

[10] = qHTS assay to identify small molecule agonists of the TGF-beta/Smad signaling pathway - cell viability counter screen (AID 1346829); also: top concentration of the series differs between compounds; % is scaled to controls: 0 for no effect and ±100 for the full control effect; nearly all actives have a fitted effect of over 45% in size
In short: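 CellTiter-Glo luminescence readout; SBE-bla HEK 293T cells, overnight plating, compound 5 hr at 37 C/5% CO2, then bla substrate 2 hr RT, then CellTiter-Glo 30 min RT.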

[11] = Caspase-3/7 induction in HepG2 cells by small molecules, qHTS assay (AID 1346978); also: % is scaled to controls: 0 for no effect and ±100 for the full control effect; nearly all actives have a fitted effect of over 15% in size
In short: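 Caspase-3/7 induction was measured by Caspase-Glo 3/7 luminescence (30 min, room temperature) after a 17 hr compound exposure of wild-type HepG2 cells seeded at 2,000 per well and pre-incubated 5 hr.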

[12] = Caspase-3/7 induction in CHO-K1 cells by small molecules, qHTS cell viability counter screen (AID 1346979); also: nearly all actives have a fitted effect of over 35% in size; also: potency is read from the fitted curve at half-maximal effect
In short: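 Viability readout by fluorescence (CellTiter-Fluor) on wild-type CHO-K1 cells exposed for 16hr at 37C and 5% CO2 to compounds delivered in DMSO; reagent incubated 1hr before reading.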

[13] = Caspase-3/7 induction in CHO-K1 cells by small molecules, qHTS assay (AID 1346980); also: nearly all actives have a fitted effect of over 15% in size; also: potency is read from the fitted curve at half-maximal effect
In short: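 Luminescent Caspase-Glo 3/7 read (30min, room temperature) quantified apoptosis induction. Cells were wild-type CHO-K1, treated with compound for 17hr at 37 C and 5% CO2.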

[14] = qHTS assay to identify small molecule antagonists of the progesterone receptor (PR) signaling pathway - cell viability counter screen (AID 1346798)
In short: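 CellTiter-Glo luminescence; PR-UAS-bla HEK293T, 3,000 cells/well; compound + R5020, 16 hr, 37C/5% CO2; 30 min RT before read.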

[15] = qHTS assay to identify small molecule agonists of the progesterone receptor (PR) signaling pathway - cell viability counter screen (AID 1346799; calls by dose curve; also: % is scaled to controls: 0 for no effect and ±100 for the full control effect; nearly all actives have a fitted effect of over 45% in size)
In short: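 In parallel with the beta-lactamase readout, cytotoxicity toward PR-UAS-bla HEK293T cells was measured by CellTiter-Glo luminescence following 16 hr compound incubation in 2% charcoal-stripped FBS medium.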

[16] = qHTS assay to identify small molecule agonists of the TGF-beta/Smad signaling pathway (AID 1346859; active = well fitted activation curve with a large enough effect in the signal ratio in the repeat runs, not every such curve was filed as active; the % refers to the signal ratio; also: series mostly up to about 77 µM; % is scaled to controls: 0 for no effect and ±100 for the full control effect)
In short: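 After overnight seeding, SBE-bla HEK 293T cells are dosed with compounds in DMSO and kept 5 hr at 37 C, 5% CO2. LiveBLAzer-type FRET substrate is then applied for 2 hr at room temperature.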

[17] = Caspase-3/7 induction in HepG2 cells by small molecules, qHTS cell viability counter screen (AID 1346981); also: nearly all actives have a fitted effect of over 30% in size; also: potency is read from the fitted curve at half-maximal effect
In short: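 Treatment of HepG2 cells with DMSO-delivered compounds ran 16 hr at 37 C following a 5-hr pre-incubation of 2,000 cells/well. CellTiter-Fluor fluorescence, read after 1 hr, served as the viability measure in a qHTS format.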

[18] = target: Nuclear receptor subfamily 1 group I member 2 (Homo sapiens) (UniProt O75469); experiment: CYP3A4 induction through human pregnane X receptor (PXR) by small molecules, qHTS assay (AID 1346984); also: % is scaled to controls: 0 for no effect and ±100 for the full control effect; nearly all actives have a fitted effect of over 40% in size
In short: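 After 24 h at 37C with compound, DPX-2 cells (HepG2, co-transfected PXR response element and CYP3A4 promoter-luciferase) got 3uM final P450-Glo Luciferin-IPA for 3 h; One-Glo luminescence followed.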

[19] = target: Nuclear receptor subfamily 1 group I member 2 (Homo sapiens) (UniProt O75469); experiment: Human pregnane X receptor (PXR) activation by small molecules, qHTS assay (AID 1346985); also: potency is read from the fitted curve at half-maximal effect; nearly all actives have a fitted effect of over 40% in size
In short: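 DPX-2 cells (HepG2 co-transfected with a PXR response element and a CYP3A4-promoter luciferase construct) were seeded at 2,000 per well, rested 5 hr at 37C, then exposed to DMSO-dissolved compounds for 24 hr. Activation was read as luciferase luminescence.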

CC(NCCC(c1ccccc1)c1ccccc1)c1ccccc1 (stereo not given)
inactive: Potency [2] | Potency [3]
active: Potency [1] 29.8 µM | Potency [4] 26.6 µM | Potency [5] 6.68 µM | Potency [6] 0.219 µM | Potency [7] 4.36 µM | Potency [8] 15.5 µM

NC1(c2ccc(-c3nc4ccn5c(=O)[nH]nc5c4cc3-c3ccccc3)cc2)CCC1
active: Potency [4] 26.6 µM | Potency [12] 26.6 µM
inactive: Potency [1] | Potency [9] | Potency [10] | Potency [2] | Potency [3] | Potency [11] | Potency [13] | Potency [6] | Potency [8]

COc1nccnc1CC(C)C
inactive: Potency [14] | Potency [15] | Potency [9] | Potency [10] | Potency [16] | Potency [2] | Potency [3] | Potency [4] | Potency [11] | Potency [12] | Potency [13] | Potency [17] | Potency [5] | Potency [6] | Potency [7] | Potency [8]

CCC(=O)OCCc1ccccc1
active: Potency [8] 13.6 µM
inactive: Potency [14] | Potency [15] | Potency [9] | Potency [10] | Potency [16] | Potency [2] | Potency [3] | Potency [4] | Potency [11] | Potency [13] | Potency [17] | Potency [5] | Potency [6] | Potency [7]

CC(C)c1cccc(C(C)C)c1N1C(=O)c2ccc(O)cc2C1=O
inactive: Potency [9] | Potency [10] | Potency [2] | Potency [3] | Potency [4] | Potency [13]
active: Potency [1] 6.11 µM | Potency [5] 27.3 µM | Potency [6] 31.7 µM | Potency [7] 39.9 µM | Potency [8] 12.6 µM

CSc1c(Cl)c(Cl)c(Cl)c(Cl)c1Cl
active: Potency [5] 68.2 µM
inactive: Potency [1] | Potency [10] | Potency [2] | Potency [3] | Potency [4] | Potency [11] | Potency [12] | Potency [13] | Potency [17] | Potency [6] | Potency [7] | Potency [8]

CCC1(c2cnc[nH]2)Cc2ccccc2C1
inactive: Potency [14] | Potency [15] | Potency [9] | Potency [10] | Potency [16] | Potency [2] | Potency [3] | Potency [4] | Potency [11] | Potency [12] | Potency [13] | Potency [17] | Potency [5]
active: Potency [6] 0.977 µM | Potency [7] 0.977 µM | Potency [8] 1.55 µM

CC1CCCCN1CCCOC(=O)c1ccc(OC2CCCCC2)cc1 (stereo not given)
active: Potency [6] 15.5 µM
inactive: Potency [14] | Potency [15] | Potency [9] | Potency [10] | Potency [2] | Potency [3] | Potency [4] | Potency [11] | Potency [13] | Potency [17] | Potency [8]

CN(C)c1ccc(N=Nc2ccccc2C(=O)O)cc1
active: Potency [1] 15.4 µM | Potency [4] 61.1 µM | Potency [17] 54.5 µM | Potency [5] 21.7 µM | Potency [6] 39.9 µM | Potency [7] 35.6 µM | Potency [8] 31.7 µM
inactive: Potency [9] | Potency [10] | Potency [2] | Potency [3] | Potency [11] | Potency [13]

C/C=C/c1ccc(OC)c(OC)c1
inactive: Potency [14] | Potency [15] | Potency [9] | Potency [10] | Potency [16] | Potency [4] | Potency [11] | Potency [12] | Potency [13] | Potency [17] | Potency [5] | Potency [6]
active: Potency [7] 71 µM | Potency [8] 35.6 µM

Clc1nc2ccccc2s1
inactive: Potency [14] | Potency [15] | Potency [9] | Potency [10] | Potency [16] | Potency [2] | Potency [3] | Potency [4] | Potency [11] | Potency [13] | Potency [17] | Potency [5] | Potency [6] | Potency [7] | Potency [8]

O=S(O)O
inactive: activity change, negative = cytotoxicity [14] -0.356% [at 18.9 µM] | activity change, negative = cytotoxicity [15] -3.11% [at 19 µM] | viability change, negative = cytotoxic [9] 0.444% [at 15.8 µM] | activity change, negative = cytotoxicity [10] -1.2% [at 15.8 µM] | activation [16] -2.31% [at 15.8 µM] | activity, negative = inhibition [2] 0.51% [at 10.5 µM] | activation [3] 0.0945% [at 11.8 µM] | activity change, negative = cytotoxicity [4] 6.89% [at 19 µM] | caspase activation [11] -0.246% [at 19 µM] | caspase-3/7 activation [13] 0.497% [at 19 µM] | activity change, negative = cytotoxicity [17] -4.78% [at 19 µM] | activation [5] 8.59% [at 19 µM] | activity change, negative = inhibition [6] -20.2% [at 23.6 µM] | activity change, negative = inhibition [7] 0.673% [at 23.6 µM] | activity change, negative = inhibition [8] -8.41% [at 23.6 µM]

C[C@@]12C(=O)OC(=O)[C@]1(C)C1CCC2O1
active: Potency [1] 4.73 µM | Potency [4] 0.266 µM | Potency [12] 10.6 µM | Potency [13] 23.7 µM | Potency [17] 2.98 µM | Potency [5] 1.06 µM | Potency [19] 0.794 µM
inactive: Potency [10] | Potency [16] | Potency [2] | Potency [3] | Potency [18] | Potency [6] | Potency [7] | Potency [8]

CCCCCCCCCCCC(=O)N(CC)CC
active: Potency [5] 21.7 µM | Potency [8] 50.2 µM
inactive: Potency [14] | Potency [15] | Potency [9] | Potency [10] | Potency [16] | Potency [2] | Potency [3] | Potency [4] | Potency [11] | Potency [12] | Potency [13] | Potency [17] | Potency [6] | Potency [7]

Cc1cc2c(C(C)C)c(O)c(O)c(C=O)c2c(O)c1-c1c(C)cc2c(C(C)C)c(O)c(O)c(C=O)c2c1O
inactive: Potency [16] | Potency [2] | Potency [3] | Potency [5] | Potency [6]
active: Potency [1] 13.3 µM | Potency [4] 18.8 µM | Potency [12] 13.3 µM | Potency [17] 26.6 µM | Potency [8] 34.7 µM
